Screening data (PubChem)
Shiga inhibitor – blocks Shiga toxin action in Vero cells; Vero cells, Shiga toxin protein synthesis inhibition reporter; inhibition, % at 38.7 µM; actives 9.2% (n = 290,000); in the data active = inhibition mostly above about 28%, no sharp cut-off; inactive = mostly below about 43%; note: 0% is about no effect
Pf growth 48h – inhibits P. falciparum growth in the first generation, 48 h; P. falciparum luciferase growth in erythrocytes, 48 h; Potency, µM (top dose mostly 28.7 µM), for the others: top-dose activity change, negative = inhibition, hits mostly inhibitors; actives 5.9% (n = 310,000); note: potency is the fitted concentration of half-maximal effect; % is set by controls: 0 for no effect and ±100 for the full control effect
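Here the parasites carry a stable luciferase gene and grow inside erythrocytes in Albumax-based RPMI medium with compound for one erythrocytic cycle. Activity is scored as loss of luminescent signal.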
Pf growth 96h – P. falciparum growth inhibition at 96 hour, primary screen for plastid delayed-death inhibitors. P. falciparum luciferase reporter growth, 96 h. Potency, µM (doses to about 28.7 µM), for the others: top-dose activity change, negative = inhibition, hits mostly inhibitors. actives 6.9% (n = 320,000). AID 504834; note: potency is the fitted concentration of half-maximal effect; % is set by controls: 0 for no effect and ±100 for the full control effect
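Delayed-death screen, second-generation endpoint: infected erythrocytes, 2% hematocrit, 0.05% parasitemia final; 96 hours at 37 C, 5% CO2; luciferase detection reagent; luminescence decrease equals reduced growth.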
Cycloheximide cs – affects cycloheximide protein synthesis inhibition readout, counter-screen; cell reporter, cycloheximide protein synthesis inhibition counterscreen; max response, %; actives 12% (n = 300,000); AID 2314; in the data active = max response mostly above about 13%, no sharp cut-off; inactive = mostly below about 14%; note: read at 38.3 µM for the half of the compounds with a filed dose; 0% is about no effect
SARS PLP yeast – inhibitors of SARS-CoV papain-like protease in yeast; actives 0.19% (n = 330,000); AID 485353; S. cerevisiae expressing SARS-CoV PLpro, growth rescue; Potency, µM (top dose mostly 32.9 µM), for the others: top-dose activity, positive = growth rescue, usual class: activators; calls by dose curve; note: potency is the fitted concentration of half-maximal effect; 0% is about no effect; nearly all actives have a fitted effect of over 55% in size
NS1 inh – influenza NS1 inhibition | actives 0.4% (n = 270,000) | Potency, µM (doses to about 46.1 µM), without a hit: at the highest dose activity, positive = more growth | AID 2326; calls by dose curve; note: potency is the fitted concentration of half-maximal effect; actives are rising curves; nearly all actives have a fitted effect of over 50% in size
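In this qHTS, NS1 from influenza A is expressed in budding yeast, where it slows growth. Cells are switched from glucose to 2% galactose medium (pH 6.0, -URA), treated with compound, and growth recovery is read at OD600.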
* = called active by the depositor; ? = inconclusive; / = no result given. Sampled rows, rich in hits. Any-hit rate of the full collection: about 21%. Unless noted, calls come from the whole dose curve; as a rule, active = well fitted inhibition curve with a large enough effect; inconclusive = small, poorly fitted or top-dose-only effect, or another doubt; inactive = no such curve, though single readings can be large or run the other way.

SMILES	Shiga inhibitor	Pf growth 48h	Pf growth 96h	Cycloheximide cs	SARS PLP yeast	NS1 inh
O=C(Nc1cccc(S(=O)(=O)N2CCCCC2)c1)c1ccc2c(=O)n3c(nc2c1)CCCCC3	-13	?	13µM*	6	-2%	?
COc1ccc(NC(=O)CSc2nc3ccccc3nc2N2CCOCC2)c(OC)c1	6	-24%	13%	-4	-8%	4%
COc1ccc(Nc2nc(OC)nc(OC)n2)cc1	22	?	?	8	0%	-2%
CN1CCN(C(=O)CNC(=O)c2cccs2)CC1	/	/	/	/	2%	/
COc1ccc(O)c(-c2[nH]ncc2C(=O)c2ccccc2)c1	-4	13%	41%	-6	-5%	-3%
O=C(COC(=O)c1ccccc1NC(=O)c1ccco1)Nc1ccc2c(c1)OCO2	59	-12%	31%	17*	11%	2%
CCOC(=O)C1CCCN(C(=O)c2cc(S(=O)(=O)N3CCCCCC3)ccc2OC)C1 (stereo not given)	/	9.3µM*	9.3µM*	/	0%	/
COc1cc2c(cc1O)[C@@H](c1cc(O)c(O)c(OC)c1)[C@@](O)(C(=O)O)[C@@H](CO)[C@@H]2O	/	/	/	/	/	0%
O=C1ON=C(c2ccccc2)/C1=C/c1cccnc1	-15	7%	-15%	1	0%	/
Cc1ccc(CC(=O)Nc2nc3ccccc3s2)cc1	174*	74%	127%	40*	-6%	-25%
COc1ccc(C2CC(c3cccs3)=NN2C(=O)CSc2nnnn2C)cc1OC (stereo not given)	-16	?	12µM*	-5	0%	-10%
CCc1ccc(NC(=O)N2CCC(c3ccccc3)C2)cc1 (stereo not given)	108*	246%	19%	39*	3%	/
CCc1cc2c(=O)oc(-c3ccc(F)cc3)nc2s1	-6	22%	12%	1	-2%	6%
Cc1cc2nc(-c3cccc(NC(=O)c4ccc(Br)o4)c3)oc2cc1C	80	44%	/	41*	13%	-3%
CC(=O)c1cccc(S(=O)(=O)NCCC(=O)O)c1	-18	2%	22%	10	1%	5%
O=C(CCCN1C(=O)/C(=C/c2ccccc2)SC1=S)NCCCn1ccnc1	-5	?	9.3µM*	2	-2%	8%
CC(C)=CCN1CCN(Cc2cnc(C)s2)CC1CCO (stereo not given)	70*	20%	?	43*	-2%	-7%
Cc1cccc(NC(=S)Nc2ccc(N3CCOCC3)cc2)c1C	13	38%	-23%	13*	0%	?
Cc1cccc(NC(=O)c2ccc(F)c(S(=O)(=O)NCc3ccco3)c2)c1	84*	0%	?	44*	4%	-13%
COc1ccc(CC(=O)N/N=C(\C)CC(=O)Nc2ccc3c(c2)OCCO3)cc1OC	-2	52%	?	-3	0%	26%
CCOc1ccc2[nH]c3nc(SCC(=O)NC4CC4)nnc3c2c1	-8	0%	-2%	0	0%	13%
CCCN(CC(=O)Nc1ccccc1C)C(=O)c1ccc(COc2ccccc2)cc1	85*	?	18%	30*	4%	-52%
O=C(NCC1CCCN1S(=O)(=O)c1cccs1)c1ccc([N+](=O)[O-])cc1 (stereo not given)	/	?	?	/	1%	/
Cc1cc(C)n(-c2ccc(C(=O)NC3CCCCC3)cc2)n1	40*	49%	28%	21	-7%	/
CC1COc2ccccc2N1C(=O)c1ccc(Cl)nc1 (stereo not given)	-2	1%	0%	-4	1%	-5%
SMILES	Shiga inhibitor	Pf growth 48h	Pf growth 96h	Cycloheximide cs	SARS PLP yeast	NS1 inh
Cc1ccc(C(=O)NC2CCCCC2)cc1	29	94%	182%	31*	-3%	3%
Cc1ccc2[nH]c(=O)c(Cc3ccccc3)c(O)c2c1	1	28%	107%	-2	1%	-1%
Nc1c(N2CCCCC2)c2ccccc2oc1=O	-3	8%	?	13	-3%	/
Cc1cc(S(=O)(=O)NCc2ccco2)c(C)s1	18	5%	7.4µM*	-1	1%	5%
CC(=O)N1c2ccc(S(=O)(=O)N3CCCC(C(=O)NCc4ccccc4)C3)cc2CC1C (stereo not given)	12	?	?	-3	-1%	-14%
O=C(/C=C/c1ccccc1)NCCOc1ccccc1	77*	38%	24%	39*	1%	-11%
C=CCn1c(SCC(=O)Nc2cccc3ccccc23)nc(O)c(CC)c1=O	-22	/	9.3µM*	-9	4%	13%
COc1cc2c(cc1OC)C(c1ccc(Br)cc1)NC(=O)C2 (stereo not given)	-10	?	0%	-3	11%	13%
CC1CCC(C(C)C)C(OC(=O)Cn2c(-c3ccc(Br)cc3)[n+](C)c3ccccc32)C1 (stereo not given)	7	1.7µM*	?	11	-1%	-2%
CN(Cc1ccccc1)C(=O)COc1ccc(Br)cc1Cl	38	6%	29%	20*	-12%	-30%
Cc1ccc2nc(NC(=O)c3ccc4ncsc4c3)sc2c1	60*	14%	89%	33*	-3%	3%
CCCn1cnc2c(oc3ccccc32)c1=O	39*	74%	?	29*	-3%	-1%
CCc1nnc(NS(=O)(=O)c2ccc(NC(=O)c3cccc([N+](=O)[O-])c3)cc2)s1	-7	6%	-16%	-1	5%	22%
Cc1ccc(S(=O)(=O)NCC(c2ccccc2)N2CCN(c3ccc(F)cc3)CC2)cc1 (stereo not given)	10	?	?	-1	-1%	26%
O=C(CCS(=O)(=O)c1ccccc1)N1CCCc2ccccc21	57*	36%	39%	19*	-4%	2%
CC(C)Oc1cccc(C(=O)N/N=C/c2coc3ccccc3c2=O)c1	-6	17%	?	-1	21%	13%
Nc1c(-c2ccccc2)c(CSc2nc3ccccc3[nH]2)nn1-c1ccc(C(=O)O)cc1	-8	7%	10%	1	2%	19%
Cc1cc(OCC(=O)N(C)C2CCCCC2)ccc1Cl	55	484%	?	25*	-3%	/
CCOC(=O)c1c(C)n(C)c2ccc(OC)c(NC(=O)CCN3CCC(Cc4ccccc4)CC3)c12	-2	?	?	0	0%	2%
COC(=O)/C=C1/S/C(=N/N=C/c2ccco2)NC1=O	-15	?	?	-2	-3%	-35%
O=C(Nc1ccc(NC(=O)c2ccc(Cl)cc2Cl)cc1)c1ccc2c(c1)OCO2	10	27%	?	-1	1%	1%
CCOc1ccc(S(=O)(=O)N2CCN(C(=S)NCc3ccco3)CC2)cc1	13	2.9µM*	2.3µM*	14	-16%	-12%
COc1ccc(N=Nc2[nH]c3ccc(C)cc3c2O)cc1	35*	27%	?	22*	-4%	-2%
C/C(N)=C(/C#N)C(=O)COc1ncnc2ccccc12	34	27%	-3%	-3	-1%	2%
